A short description of assay [1]: Viability qHTS for spleen associated tyrosine kinase inhibitor (SYKi) naive MV4-11 cells (AID 1963823). Also: nearly all actives have a fitted effect of over 40% in size. The method in brief:
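qHTS, SYK inhibitor-naive MV4-11; 500 cells/well; 72 hr compound exposure, 37 C; CellTiter-Glo added, 10 min RT; luminescence read.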
In general terms: Quantitative high-throughput screening tests each substance at several concentrations.

A short description of assay [2]: Viability qHTS for spleen associated tyrosine kinase inhibitor (SYKi) drug resistant MV4-11 cells (AID 1963824). Also: nearly all actives have a fitted effect of over 35% in size. The method in brief: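 SYK inhibitor-resistant MV4-11 AML cells, 500 per well, added to predispensed compounds and incubated 72 hr at 37 C, 5% CO2. Viability measured by CellTiter-Glo luminescence after 10 min at room temperature.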
Assay [3] in a line: Quantitative highthroughput screen to assess conditional lethalithy of NOMO1 cells grown in Human Plasma-Like Medium with dialyzed fetal bovine serum (HPLM+ds) (AID 1963878). Also: nearly all actives have a fitted effect of over 35% in size. Summed up:
(§1)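 Each medium arm—HPLM with 10% dialyzed FBS, or RPMI1640 with 5 mM glucose and 10% untreated or dialyzed FBS—was screened against an 11-point, 3-fold compound titration for 48 h at 37 °C, with CellTiter-Glo luminescence as endpoint.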

Assay [4] can be described thus: Quantitative highthroughput screen to assess conditional lethalithy of P12 Ichikawa cells grown in Human Plasma-Like Medium with dialyzed fetal bovine serum (HPLM+ds) (AID 1963879). Also: nearly all actives have a fitted effect of over 35% in size. As to Viability: series mostly up to about 46 µM. To be noted: Potency: viability. The method in brief: as §1
The nature of assay [5]: Quantitative highthroughput screen to assess conditional lethalithy of NOMO1 cells grown in RPMI1640 with dialyzed fetal bovine serum (RPMI+ds) (AID 1963877). Also: nearly all actives have a fitted effect of over 30% in size.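 As to Viability: series mostly up to about 46 µM; 100% = DMSO control wells and 0% = empty wells.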 Summed up: as §1
Assay [6] can be described thus: Quantitative highthroughput screen to assess conditional lethalithy of SEM cells grown in Human Plasma-Like Medium with dialyzed fetal bovine serum (HPLM+ds) (AID 1963882). Also: nearly all actives have a fitted effect of over 35% in size. The method in brief: as §1
Assay [7] in a line: Cellular viability qHTS for adrenocortical cancer (ACC) cell line SW-13 (AID 1963989). Also: nearly all actives have a fitted effect of over 65% in size.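 As to activity (max response): cells grown in serum-free medium with ITS supplement; % is scaled to controls: 0 for no effect and ±100 for the full control effect.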 Particulars: SW-13 ACC cells viability, CellTiter-Glo, 48 h; activity (max response): stronger effect = lower value. The method in brief: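 Luminescent ATP read-out (CellTiter-Glo, 20 min at room temperature) measured metabolically competent SW-13 cells after 48 h compound treatment. Final concentrations spanned up to 46 uM; bortezomib served as positive control.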

Assay [8] is described as follows: Cellular viability qHTS for adrenocortical cancer (ACC) cell line NCI-H295R (AID 1963990). Also: nearly all actives have a fitted effect of over 60% in size.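 As to activity change, negative = viability loss: 0% = DMSO only wells and -100% = full killing with cytotoxic reference compound.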 Summed up:
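IC50 and maximal efficacy derive from four-parameter logistic modelling of titration curves, with reads scaled between DMSO-only wells (0%) and doxorubicin hydrochloride (100% inhibition). Compounds spanned up to 46 uM over 48 h.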

Assay [9] is described as follows: Quantitative highthroughput screen to assess conditional lethalithy of P12 Ichikawa cells grown in RPMI1640 with dialyzed fetal bovine serum (RPMI+ds) (AID 1963880). Also: nearly all actives have a fitted effect of over 35% in size.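 As to Viability: 100% = DMSO wells and 0% = empty wells on each plate.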 Particulars: Potency: P12-Ichikawa viability. Summed up: as §1
Assay [10] in a line: Quantitative highthroughput screen to assess conditional lethalithy of P12 Ichikawa cells grown in RPMI1640 with untreated serum (RPMI+s) (AID 1963881). Also: nearly all actives have a fitted effect of over 35% in size.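 As to Viability: series mostly up to about 46 µM; 100% = DMSO wells and 0% = empty wells without cells.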 To be noted: Potency: viability. Summed up: as §1
The nature of assay [11]: Quantitative highthroughput screen to assess conditional lethalithy of SEM cells grown in RPMI1640 with unreated serum (RPMI+s) (AID 1963883). Also: nearly all actives have a fitted effect of over 35% in size. The method in brief: as §1
A short description of assay [12]: Quantitative highthroughput screen to assess conditional lethalithy of SEM cells grown in RPMI1640 with dialyzed fetal bovine serum (RPMI+ds) (AID 1963884). Also: nearly all actives have a fitted effect of over 35% in size.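 As to Viability: series mostly up to about 46 µM; 100% = DMSO control wells and 0% = empty wells without cells.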 The method in brief: as §1

“And” between values parts separate entries of the source, which are not always exact repeats. Equal values may be shown once. Inconclusive results are not listed. Where a structure was tested more than once in an assay, its records may differ in their call. The source made the active and inactive calls. Calls follow the shape of the dose curve; as a rule, active = well fitted curve in the direction sought with a large enough effect; inconclusive = small, poorly fitted or top-dose-only effect, or another doubt; inactive = no such curve, though single readings can be large; an effect the other way counts as inactive or inconclusive.
Potency is read from the fitted curve at half-maximal effect.

Turning to `Cc1cccc2c1CC[C@H](CN1CCC(c3c(Cl)cccc3Cl)CC1)C[C@@H]2O`, the Potency in assay [1] is 3.26 µM (active); in assay [2] it was 2.59 µM (active); in assay [3], 8.33 µM (active). For the same molecule, the Potency result in [4] is “inactive”.
On to `COc1cc(CCc2cc(NC(=O)c3ccc(N4C[C@@H](C)N[C@@H](C)C4)cc3)n[nH]2)cc(OC)c1`, for which the Potency in assay [1] was 1.18 µM (active); in [2], 1.64 µM (active); in assay [5], 18.7 µM (active); in [4], 20.9 µM (active); in assay [6], 5.26 µM (active); in assay [7], 28.2 µM (active). The Potency in assay [8] is 17.8 µM (active).
With `CN(C)C(=O)C(CCN1CCC(O)(c2ccc(Cl)cc2)CC1)(c1ccccc1)c1ccccc1`, the Potency in assay [1] was 16.8 µM (active) and 14.8 µM (active); in assay [2], 15 µM (active) and 10.5 µM (active); in [5] it was 20.9 µM (active); in assay [7], 5.17 µM (active); in assay [8], 1.84 µM (active) and 28.2 µM (active).
Turning to `Cc1nn(C)c(COc2ccc(N3CCN(S(=O)(=O)N(C)C)CC3)cc2)c1-c1cccc2c(CCCOc3cccc4ccccc34)c(C(=O)O)n(CCN3CCOCC3)c12`, the Potency is 7.42 µM (active) and inactive in [1]; 6.61 µM (active) and inactive in [2]. Moreover, the Potency entry in assay [5] and in assay [8] was “inactive” throughout.
With `NS(=O)(=O)c1ccc(Nc2nc(OCC3CCCCC3)c3[nH]cnc3n2)cc1`, the Potency is 0.58 µM (active) in assay [1]; 0.651 µM (active) in [2]; 0.59 µM (active) in [5]; 0.296 µM (active) in [9]; 0.372 µM (active) in assay [10]; 0.469 µM (active) in assay [6]. Further, the Potency in assay [11] is 0.296 µM (active); in [12] it was 0.469 µM (active); in [7], 22.4 µM (active).
As to `Cc1cccc(Nc2nc(N[C@@H]3CCCC[C@H]3N)ncc2C(N)=O)c1`, the Potency in assay [1] is 0.934 µM (active); in [2] it was 2.63 µM (active); in [3], 0.935 µM (active); in assay [4] it was 1.32 µM (active); in assay [9], 1.87 µM (active); in assay [10], 3.32 µM (active). The Potency in [11] was 4.18 µM (active); in assay [12], 2.35 µM (active); in assay [7] it was 25.1 µM (active); in assay [8], 28.2 µM (active).
Take `Cc1cc(Nc2nc(N[C@@H](C)c3ccc(F)cc3)c(C#N)cc2F)n[nH]1`: the Potency was 0.651 µM (active) in assay [1]; 580 nM (active) and 590 nM (active) in assay [2]; 2.64 µM (active) in [5]; 2.09 µM (active) in assay [9]; 2.35 µM (active) in assay [10]; 3.32 µM (active) in [6]. In addition, the Potency in assay [11] is 2.96 µM (active); in assay [12] it was 2.64 µM (active); in [7], 3.16 µM (active).
As for `CC1(C)CCC(CN2CCN(c3ccc(C(=O)NS(=O)(=O)c4ccc(NCC5CCOCC5)c([N+](=O)[O-])c4)c(Oc4cnc5[nH]ccc5c4)c3)CC2)=C(c2ccc(Cl)cc2)C1`, the Potency was 0.105 µM (active) in assay [1]; 10 nM (active) and 41.7 nM (active) in assay [2]; 0.105 µM (active) in [5]; 0.0332 µM (active) in assay [6]; 0.0526 µM (active) in [11]; 0.0264 µM (active) in assay [12]. Besides, the activity (max response) in assay [7] is -2.3% (inactive). Further, in assay [8], the Potency result is “inactive”.
`CC1CCC(C(=O)N(c2cc(C#CC(C)(C)C)sc2C(=O)O)C2CCC(O)CC2)CC1` (configuration not stated): the Potency in assay [1] was 16.4 µM (active); in assay [2], 11.8 µM (active) and 14.6 µM (active); in assay [3], 5.26 µM (active).
As for `S=P(N1CC1)(N1CC1)N1CC1`, the Potency entry was “inactive and 6.61 µM (active)” in [1]; 3.32 µM (active) in assay [2]. Further, the Potency result in assay [5], in assay [4], in assay [9], in [10] and in assay [8] was “inactive” throughout. Moreover, the activity (max response) in [7] is 10.4% (inactive).
As for `Cn1cc(C2=C(c3c4n(c5ccccc35)CCC(CN)C4)C(=O)NC2=O)c2ccccc21` (configuration not stated), the Potency in assay [1] was 2.15 µM (active); in assay [2] it was 2.7 µM (active); in [5] it was 18.7 µM (active); in assay [6], 10.5 µM (active); in [11], 10.5 µM (active). For the same molecule, in assay [7], the activity (max response) was -20.5% (inactive). For the same molecule, the activity change, negative = viability loss in assay [8] is -2.33% [at 9.17 µM] (inactive).
On to `COc1cc(OC2CCN(C)CC2)ccc1Nc1ncc2c(n1)n(C1CCCC1)c(=O)n2C`, for which the Potency in assay [1] was 1.86 µM (active); in assay [2], 2.95 µM (active); in [5] it was 18.7 µM (active); in [9], 20.9 µM (active); in assay [10] it was 23.5 µM (active); in assay [6], 10.5 µM (active). The Potency in assay [11] is 11.8 µM (active); in [12], 14.8 µM (active); in assay [7], 25.1 µM (active); in [8] it was 15.8 µM (active).
`CCC(C(=O)O)C1CCC(C)C(C(C)C(O)C(C)C(=O)C(CC)C2OC3(C=CC(O)[C@@]4(CC[C@](C)(C5CC[C@@](O)(CC)C(C)O5)O4)O3)C(C)CC2C)O1` (some centres not stated): the Potency in assay [1] was 0.332 µM (active); in [2], 0.417 µM (active); in assay [5], 1.18 µM (active); in [11], 1.66 µM (active); in assay [7] it was 2.82 µM (active); in assay [8], 0.708 µM (active).
Turning to `c1ccc(CNc2nc(NCc3ccccc3)c3ccccc3n2)cc1`, the Potency in assay [1] is 1.86 µM (active); in assay [2], 2.09 µM (active); in [3], 26.4 µM (active); in assay [7] it was 3.98 µM (active); in assay [8] it was 7.08 µM (active). In addition, the Potency entry in assay [4] and in assay [12] was “inactive” throughout.
